Assay outcomes (PubChem BioAssay)
Cruzain inh noDet = qHTS Assay for Promiscuous and Specific Inhibitors of Cruzain (without detergent) | Cruzipain (Trypanosoma cruzi), P25779 | purified cruzain, Z-FR-AMC fluorescence, no detergent | Potency, µM, actives largely listed as inhibitors | 200,000 tested, 2.3% active | AID 1476, 2009; further: nearly all actives have a fitted effect of over 40% in size
Target sequence (P25779 123-467 limits assumed): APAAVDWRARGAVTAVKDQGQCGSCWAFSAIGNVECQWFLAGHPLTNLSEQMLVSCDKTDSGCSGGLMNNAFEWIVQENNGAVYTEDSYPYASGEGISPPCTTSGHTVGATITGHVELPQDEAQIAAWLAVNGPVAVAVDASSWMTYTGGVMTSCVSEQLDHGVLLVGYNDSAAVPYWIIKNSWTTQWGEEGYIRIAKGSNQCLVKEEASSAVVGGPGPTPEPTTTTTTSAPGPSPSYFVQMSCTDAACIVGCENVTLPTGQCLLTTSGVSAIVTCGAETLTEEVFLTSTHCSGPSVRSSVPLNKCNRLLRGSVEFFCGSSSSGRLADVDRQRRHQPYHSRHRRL
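Purified cruzain at 1.5 nM, pre-incubated 15 min with compound at room temperature in 100 mM sodium acetate pH 5.5, 5 mM DTT, 0.00005% Triton X-100. Reaction started with 2 uM Z-FR-AMC; AMC fluorescence increase over 60 s gives rate.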
Cruzain Triton = qHTS Assay for Promiscuous and Specific Inhibitors of Cruzain (with detergent); purified cruzain, Z-FR-AMC fluorescence, 0.01% Triton; Potency, µM, most hits filed as inhibitors; 200,000 tested, 0.43% active; AID 1478, 2009; further: nearly all actives have a fitted effect of over 40% in size
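Purified cruzain (1.5 nM final) was preincubated with compounds for 15 min at room temperature in 100 mM sodium acetate pH 5.5, 5 mM DTT, 0.01% Triton X-100. Reaction started with 2 uM Z-FR-AMC; AMC fluorescence change over 60 s gave activity.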
Large screens that a line does not name were inactive. Hits are enriched below; roughly 2.5% of the tested compounds scored in any of these assays. The call rests on the fitted dose curve; in most records, active means well fitted curve in the direction sought with a large enough effect; inconclusive means small, poorly fitted or top-dose-only effect, or another doubt; inactive means no such curve, though single readings can be large; an effect the other way counts as inactive or inconclusive.

CCOc1ccc(/C=C/c2nc(C#N)c(N3CCN(c4ccccc4)CC3)o2)cc1	none
O=C(COC(=O)/C=C/c1ccccc1[N+](=O)[O-])Nc1ccc(OCc2ccccc2)cc1	Cruzain inh noDet 25µM
COc1ccc(CNC(=O)C(=O)NCC(c2ccco2)S(=O)(=O)c2cccs2)cc1 (stereo unspecified)	none
COc1ccc(-c2cn(-c3ccc(C)cc3)c(S(=O)(=O)CC(=O)Nc3ccccc3)n2)cc1	Cruzain inh noDet 20µM
Clc1ccc(-c2nnc(SCc3nc4ccccc4[nH]3)o2)c(Cl)c1	Cruzain Triton 6.31µM
COc1ccccc1-c1nc(C#N)c(N2CCN(C(c3ccccc3)c3ccccc3)CC2)o1	Cruzain inh noDet 7.9µM, Cruzain Triton 25µM
COC(=O)c1cccnc1	none
COc1ccc(NC(=O)Cn2c(=O)n(Cc3ccco3)c(=O)c3sc4ccccc4c32)cc1Cl	Cruzain inh noDet 25.1µM
CCC(Oc1ccccc1)C(=O)Nc1ccc(-c2nnc(-c3ccco3)o2)cc1 (stereo unspecified)	none
Cc1cc(C)nc(NC(=NCCc2c[nH]c3ccccc23)NC(=O)Nc2ccccc2)n1	Cruzain inh noDet inconclusive
COc1ccc(NC(=S)N(CCc2c(C)[nH]c3ccc(C)cc23)Cc2ccco2)cc1	Cruzain inh noDet inconclusive
Cc1oc(-c2ccccc2Cl)nc1CS(=O)(=O)CC(=O)NCc1ccc(F)cc1	Cruzain inh noDet inconclusive
O=C(Nc1nc(-c2ccc(S(=O)(=O)N3CCCC3)cc2)cs1)c1cccs1	none
Cc1nn(-c2ccc(N3CCCC3)nn2)c(C)c1CCC(=O)NCc1ccc(F)cc1	none
Cc1ccc(S(=O)(=O)Nc2ccc3c(c2)CCC3)cc1	none
CCc1ccc(NC(=O)CC2C(=O)N(c3ccc(OC)cc3)C(=O)N2Cc2cccs2)cc1 (stereo unspecified)	none
Nc1nc(N2CCCCC2)nc(N(c2ccccc2)c2ccccc2)n1	none
COc1cccc(Nc2nc(-c3sc(NC(=O)c4ccco4)nc3C)cs2)c1	Cruzain inh noDet inconclusive
COc1cc(-c2ccc(N=C=O)c(OC)c2)ccc1N=C=O	Cruzain inh noDet 32µM
Clc1ss/c(=N\c2ccccn2)c1Cl	Cruzain inh noDet 25.1µM
O=C(CCCSc1nc2ccccc2[nH]1)Nc1nnc(-c2ccccc2)o1	none
CN(C(=O)CSc1nc2ccccc2n1CC(=O)N(C)c1ccc(F)cc1)c1ccccc1	none
CCOc1ccc(-c2cn(-c3ccc(C)cc3)c(SCC(=O)Nc3ccc(C)cc3)n2)cc1	Cruzain inh noDet 25µM
Cc1ccc(CNC(=O)C(=O)Nc2c3c(nn2-c2ccccc2)CSC3)cc1	Cruzain inh noDet inconclusive
N#Cc1c[nH]n2c(NC3CCCCC3)c(-c3ccc(F)cc3)nc12	none
COc1ccccc1CNC(=O)c1ccc2[nH]c(C)c(C)c2c1	none
Cc1sc2ncnc(SCC(=O)NCC(C)C)c2c1C	none
Cc1cc(C)cc(NS(=O)(=O)c2ccc3c(c2)OCC(C(=O)N2CCCC2)O3)c1 (stereo unspecified)	none
CCOC(=O)C1(C)C=C(Nc2cccc(C)c2)C(=O)N1c1ccccc1 (stereo unspecified)	none
O=C(COC(=O)c1cc(-c2ccccc2)nc2ccccc12)Nc1ccc2c(c1)OCO2	Cruzain inh noDet inconclusive
CCc1cccc(-n2c(=O)c3cccnc3n2CC(=O)Nc2ccc(OC)c(Cl)c2)c1	Cruzain inh noDet 25µM
COc1cccc(Cn2c(=O)c(C)nc3cnc(N4CCOCC4)nc32)c1	none
Cc1nn(-c2ccccc2)c2sc(C(=O)Nc3cccc(Br)c3)cc12	Cruzain inh noDet 20µM
CC(C)c1ccc2[nH]c(O)c(N=NC(=O)c3cccc(S(=O)(=O)N4CCCCC4)c3)c2c1	Cruzain inh noDet 25µM
CCC#CCOCC(=S)Nc1ccccc1	none
CC/C=C\C/C=C\C/C=C\C/C=C\C/C=C\C/C=C\CCC(=O)NCCO	none
COc1ccc2ccc(=O)oc2c1CC=C(C)C	none
CCn1cnc2cc(NS(=O)(=O)c3ccc(C)cc3)ccc21	none
CN1CCN(CCCBr)CC1	none
O=C1OCCN1C(=O)[C@H]1[C@H](c2ccc(Cl)cc2)C(c2cccc(Cl)c2)=NN1c1ccccc1	Cruzain inh noDet 18µM
O=C(c1ccncc1)N1CCC2(CC1)CCN(c1ccncc1)CC2	none
CCc1ccc(-c2nn(CC(=O)NC3CCCCC3)c3c2cnc2ccc(F)cc23)cc1	none
O=C1c2cc(Br)ccc2O[C@@H](c2ccc3c(c2)OCO3)[C@@H]1O	none
COc1ccccc1NC(=O)CSc1nc(O)c(C/C=C/c2ccccc2)c(=O)[nH]1	none
O=C(NCc1nc2ccccc2[nH]1)c1cc2ccccc2oc1=O	Cruzain inh noDet 7.9µM, Cruzain Triton 14µM
COc1cc(C2CC(=O)Nc3c2c(=O)n(C)c(=O)n3C)cc(OC)c1OC (stereo unspecified)	none
COc1ccc(Nc2nnc(SCc3cc([N+](=O)[O-])cc4c3OCOC4)s2)cc1	Cruzain inh noDet 20µM
COc1ccccc1-c1cc(C(=O)Nc2c(C)nn(Cc3ccc(Cl)cc3)c2C)no1	none
Cc1cccc(C(=O)Nc2ccc3nc(SCC(=O)N4CCc5ccccc54)sc3c2)c1	Cruzain inh noDet inconclusive
CSCC[C@H](NC(=O)COc1ccc(Cl)cc1)c1nc2ccccc2[nH]1	Cruzain inh noDet 12.6µM, Cruzain Triton 7.08µM
COCCn1c(=N)c(C(=O)NCc2ccco2)cc2c(=O)n3ccccc3nc21	Cruzain inh noDet inconclusive
Oc1ccc([C@H](O)C2CCCCN2)cc1O (stereo partly specified)	none
COc1ccc(-c2nc(NC(=O)c3ccc(OCC(=O)Nc4ccc(F)cc4)c(OC)c3)sc2C)cc1	none
COc1ccccc1[C@H]1C(c2cccc(Cl)c2)=NN(c2ccccc2)[C@@H]1CO	Cruzain inh noDet inconclusive
COc1ccc(CNC(=O)Cn2c(=O)c3cccn3c3ccccc32)cc1	Cruzain inh noDet 31.6µM
COc1cccc(CNC(=O)C2CCN(c3nnc(-n4c(C)ccc4C)s3)CC2)c1	none
COc1cn(CC(=O)Nc2ccc(C)cc2C)c(CN2CCCCC2)cc1=O	none
CC1=NN(c2nc(-c3ccc(C)cc3)cs2)C(=O)C1N=Nc1cccc(C)c1 (stereo unspecified)	Cruzain inh noDet 13µM
COc1ccccc1NS(=O)(=O)c1cc(NC(=O)/C=C/c2cccs2)ccc1N1CCOCC1	Cruzain inh noDet 25µM
Cc1cccc(-n2cc(-c3ccccc3)nc2SCC(=O)Nc2ccccc2Cl)c1	none
CC1CCC(C(C)C)[C@H](OC(=O)c2ccccc2)C1 (stereo partly specified)	none
Cc1ccccc1NC(=O)COC(=O)/C=C/c1cn(-c2ccccc2)nc1-c1cccnc1	Cruzain inh noDet 25µM
Cc1c(Cl)c(S(N)(=O)=O)cc2c1=NC=NS=2(=O)O	none
CCC[C@H](N[C@@H](C)C(=O)N1[C@@H]2CCCC[C@H]2C[C@H]1C(=O)O)C(=O)OCC	none
COc1cccc(CNC(=O)Cn2ncn3nc(-c4cccs4)cc3c2=O)c1	none
COc1ccc(-c2nc3cnc(N4CCNCC4)nc3n(CCc3ccccc3)c2=O)cc1	none
COc1ccc(-n2c(SCC(=O)Nc3sc4c(c3C#N)CCCC4)nnc2-c2ccccc2OC)cc1	Cruzain inh noDet 25.1µM
